Unmarked numbers belong to inactive results. Records with an inconclusive call do not appear. Active and inactive are the calls of the source.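 Rule for the calls, unless noted: active = inhibition over a set limit, the all-compound mean plus 3 SD, in both replicate runs; inconclusive = over that limit in just one replicate run; inactive = at or under that limit in both runs.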
Experiment: viability of PTEN-null HCT116 cells – cell-based, HCT116 clonal line, CellTiter-Glo, pilot screen (AID 824;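 active = viability at or below 27.92% in each of two runs, the all-compound median minus 4 SD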;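 note: 0% = 20 µM Hyamine control and 100% = vehicle cell control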)
Settings: HCT116 PTEN-deleted viability, 60 h, at 10 µM, hits give low values

Row | SMILES | viability
1 | Cc1oc(-c2cccs2)nc1CS(=O)CC(=O)NCCc1ccccc1 (stereo not given) | 97.5%
2 | CCN(CC)C(=O)C1CCCN(C/C=C/c2ccccc2)C1 (stereo not given) | 90.9%
3 | c1ccc(Cn2c(CSc3nnnn3-c3ccccc3)nc3ccccc32)cc1 | 95%
4 | COc1ccc(-c2cn3c(C)c(C(=O)NC(C)(C)C)sc3n2)cc1 | 85.7%
5 | C/C=C/Cn1c(N(C)Cc2ccccc2)nc2c1c(=O)[nH]c(=O)n2C | 87.6%
6 | CCC1CC(C)(C(=O)Nc2ccc(S(N)(=O)=O)cc2)OC1=O (stereo not given) | 98.1%
7 | Cc1cccn2cc(-c3ccc(F)cc3)nc12 | 82.9%
8 | CC1CCCCN1C(=O)c1ccccc1NC(=O)c1ccco1 (stereo not given) | 96.5%
9 | COCCNS(=O)(=O)c1ccc(C2CNC(=O)C2)cc1 (stereo not given) | 104%
10 | COc1cccc(OCC(=O)N(Cc2nc(-c3ccc(Cl)cc3)no2)C(C)C)c1 | 89.7%
11 | COC(=O)C1C(=O)c2c([nH]c(C(=O)OC3CCCC3C)c2C)CC1C (stereo not given) | 72.7%
12 | O=C(Cn1c(S(=O)(=O)Cc2ccccc2)nc2ccccc21)N1CCCCC1 | 99.3%
13 | COc1ccc(Cl)cc1NC(=O)CSc1nnc(Cn2c(=O)sc3ccccc32)n1C | 95.6%
14 | Cc1cc(C)c(C)c(OCC(=O)NCCN(C)C)c1 | 91.3%
15 | COC(=O)c1ccc(C2C(C(C)=O)=C(C)Nc3ncnn32)cc1 (stereo not given) | 98.7%
16 | CCOC(=O)Cn1c(=O)oc2cc(S(=O)(=O)Nc3c(C)cc(C)cc3C)ccc21 | 95.3%
17 | CC(c1ccccc1)C(CC(=O)O)C(=O)NC1CCCCC1 (stereo not given) | 103%
18 | Cc1cc(C2N=C(N)Nc3nc4ccccc4n32)c(C)n1-c1ccccc1Cl (stereo not given) | 16.7% (active)
19 | CCOCCn1c(SCCc2ccccc2)nc2c1c(=O)[nH]c(=O)n2C | 98.9%
20 | CSc1ccc(S(=O)(=O)N2CCN(Cc3ccc4c(c3)OCO4)CC2)cc1 | 86.3%

Row | SMILES | viability
21 | CC(=O)N1C(C(=O)O)CSC1c1ccc(C)cc1 (stereo not given) | 95.6%
22 | Cc1cc(=O)[nH]c(SCc2cc(Cl)ccc2OC(F)F)n1 | 92.1%
23 | C=CCn1c(=NC(=O)C2CC2)sc2cc(NC(C)=O)ccc21 | 101%
24 | O=C(O)c1ccc(-n2nnnc2SCc2ccccc2F)cc1 | 102%
25 | O=C(O)C1(P(=O)(c2ccccc2)c2ccccc2)CCC1 | 99.3%
26 | CCOC(=O)C1=C(C)NC(=O)NC1c1ccc(C)o1 (stereo not given) | 100%
27 | O=C1c2ccccc2-c2ncnc3c(N4CCOCC4)cc(N4CCOCC4)c1c23 | 80.9%
28 | CCCC(=O)Nc1nnc(-c2ccc(Cl)s2)o1 | 91.2%
29 | O=C(COc1ccccc1)Nc1ccc(S(=O)(=O)N2CCCC2)cc1 | 88.7%
30 | COc1cccc(N2CCN(C(=O)CN(C)S(=O)(=O)c3ccc4c(c3)CCC(=O)N4)CC2)c1 | 85.5%
31 | CC(C)(C)c1ccc(-c2cc(N)n[nH]2)cc1 | 90.1%
32 | CCCOC(=O)c1ccc(-n2nnnc2SCC(=O)N2CCCCC2)cc1 | 86%
33 | CCOc1ccc(-c2cc(CCCC(=O)NCc3ccco3)no2)cc1 | 88%
34 | Nc1nnc(N2CCc3ccccc32)s1 | 102%
35 | O=C(NC1CCN(Cc2ccccc2)CC1)C1CCN(c2nnc(-n3cccc3)s2)CC1 | 79.3%
36 | CCn1c(C(C)NC(=O)Cc2ccccc2)nc2ccccc21 (stereo not given) | 96%
37 | CC1(C)Cc2c(C#N)c(NC3CCCCC3)nc(-c3ccco3)c2CO1 | 76.3%
38 | O=C(NCc1ccc(F)cc1)c1cnc2n(c1=O)CCS2 | 102%
39 | Cc1sc2nc(SCC(=O)N3CCCC3)[nH]c(=O)c2c1C | 98%
40 | CC1Cc2nc(SCC(=O)N3CCOCC3)n(-c3ccccc3)c(=O)c2S1 (stereo not given) | 104%

Experiment: RAM pathway blockade in budding yeast – dse1pr::URA3 reporter, 5-FOA selection, pilot screen (AID 869);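 note: 0% = DMSO wells with no growth and 100% = 10 µM 1-NA-PP1 with full growth; RAM network block rescues cells from 5-FOA so hits raise OD615 growth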
Settings: S. cerevisiae dse1pr::URA3 5-FOA growth, OD615, 2 d; at 10 µM; hits give high values; strain carries analog-sensitive mutant Cbk1 kinase

Row | SMILES | inhibition [%]
41 | Cc1oc(-c2cccs2)nc1CS(=O)CC(=O)NCCc1ccccc1 (stereo not given) | 2.6
42 | CCN(CC)C(=O)C1CCCN(C/C=C/c2ccccc2)C1 (stereo not given) | 0.74
43 | c1ccc(Cn2c(CSc3nnnn3-c3ccccc3)nc3ccccc32)cc1 | 1.48
44 | COc1ccc(-c2cn3c(C)c(C(=O)NC(C)(C)C)sc3n2)cc1 | 0.645
45 | C/C=C/Cn1c(N(C)Cc2ccccc2)nc2c1c(=O)[nH]c(=O)n2C | 0.445
46 | CCC1CC(C)(C(=O)Nc2ccc(S(N)(=O)=O)cc2)OC1=O (stereo not given) | 1.36
47 | Cc1cccn2cc(-c3ccc(F)cc3)nc12 | 1.56
48 | CC1CCCCN1C(=O)c1ccccc1NC(=O)c1ccco1 (stereo not given) | 2.17
49 | COCCNS(=O)(=O)c1ccc(C2CNC(=O)C2)cc1 (stereo not given) | 2.2
50 | COc1cccc(OCC(=O)N(Cc2nc(-c3ccc(Cl)cc3)no2)C(C)C)c1 | 3.32
51 | COC(=O)C1C(=O)c2c([nH]c(C(=O)OC3CCCC3C)c2C)CC1C (stereo not given) | 2.68
52 | O=C(Cn1c(S(=O)(=O)Cc2ccccc2)nc2ccccc21)N1CCCCC1 | -0.04
53 | COc1ccc(Cl)cc1NC(=O)CSc1nnc(Cn2c(=O)sc3ccccc32)n1C | 4.87
54 | Cc1cc(C)c(C)c(OCC(=O)NCCN(C)C)c1 | 0.79
55 | COC(=O)c1ccc(C2C(C(C)=O)=C(C)Nc3ncnn32)cc1 (stereo not given) | 1.9
56 | CCOC(=O)Cn1c(=O)oc2cc(S(=O)(=O)Nc3c(C)cc(C)cc3C)ccc21 | 0.86
57 | CC(c1ccccc1)C(CC(=O)O)C(=O)NC1CCCCC1 (stereo not given) | 1.54
58 | Cc1cc(C2N=C(N)Nc3nc4ccccc4n32)c(C)n1-c1ccccc1Cl (stereo not given) | 2.92
59 | CCOCCn1c(SCCc2ccccc2)nc2c1c(=O)[nH]c(=O)n2C | 1.69
60 | CSc1ccc(S(=O)(=O)N2CCN(Cc3ccc4c(c3)OCO4)CC2)cc1 | 0.865

Row | SMILES | inhibition [%]
61 | CC(=O)N1C(C(=O)O)CSC1c1ccc(C)cc1 (stereo not given) | -0.43
62 | Cc1cc(=O)[nH]c(SCc2cc(Cl)ccc2OC(F)F)n1 | 1.62
63 | C=CCn1c(=NC(=O)C2CC2)sc2cc(NC(C)=O)ccc21 | 0.675
64 | O=C(O)c1ccc(-n2nnnc2SCc2ccccc2F)cc1 | 2.46
65 | O=C(O)C1(P(=O)(c2ccccc2)c2ccccc2)CCC1 | 1.34
66 | CCOC(=O)C1=C(C)NC(=O)NC1c1ccc(C)o1 (stereo not given) | 0.345
67 | O=C1c2ccccc2-c2ncnc3c(N4CCOCC4)cc(N4CCOCC4)c1c23 | -0.74
68 | CCCC(=O)Nc1nnc(-c2ccc(Cl)s2)o1 | 1.61
69 | O=C(COc1ccccc1)Nc1ccc(S(=O)(=O)N2CCCC2)cc1 | 2.33
70 | COc1cccc(N2CCN(C(=O)CN(C)S(=O)(=O)c3ccc4c(c3)CCC(=O)N4)CC2)c1 | 0.59
71 | CC(C)(C)c1ccc(-c2cc(N)n[nH]2)cc1 | 2.32
72 | CCCOC(=O)c1ccc(-n2nnnc2SCC(=O)N2CCCCC2)cc1 | 0.595
73 | CCOc1ccc(-c2cc(CCCC(=O)NCc3ccco3)no2)cc1 | 0.22
74 | Nc1nnc(N2CCc3ccccc32)s1 | 0.805
75 | O=C(NC1CCN(Cc2ccccc2)CC1)C1CCN(c2nnc(-n3cccc3)s2)CC1 | 0.53
76 | CCn1c(C(C)NC(=O)Cc2ccccc2)nc2ccccc21 (stereo not given) | 1.83
77 | CC1(C)Cc2c(C#N)c(NC3CCCCC3)nc(-c3ccco3)c2CO1 | 3.23
78 | O=C(NCc1ccc(F)cc1)c1cnc2n(c1=O)CCS2 | 0.54
79 | Cc1sc2nc(SCC(=O)N3CCCC3)[nH]c(=O)c2c1C | 0.26
80 | CC1Cc2nc(SCC(=O)N3CCOCC3)n(-c3ccccc3)c(=O)c2S1 (stereo not given) | 0.16

Source: PubChem BioAssay
